This is a sample that favours compounds with a hit; in the whole collection about 13% have one here.
Shiga inhibitor = Shiga toxin inhibition. inhibition, % at 38.7 µM. 9.2% of 290,000 active. Vero cells, Shiga toxin protein synthesis inhibition reporter; in the data active means inhibition mostly above about 28%, no sharp cut-off; inactive means mostly below about 43%
FMDV antiviral = foot and mouth disease virus antiviral activity; FMDV antiviral cell-based qHTS; Potency, µM (top dose mostly 57.9 µM), usual class: inhibitors; 1.2% of 410,000 active; calls by dose curve; tested in HEK293T cells; further: read-out not given here; nearly all actives have a fitted effect of over 45% in size
Lassa entry inh = blocks Lassa virus binding to or entry into cells. Lassa virus pseudotype entry inhibition, cell reporter. Potency, µM (series often up to 37.9 µM), hits mostly inhibitors. 1.2% of 300,000 active. AID 540256; calls by dose curve; tested in HEK293 cells; further: nearly all actives have a fitted effect of over 50% in size
HCV inhibitor = blocks hepatitis C virus. Huh7.5.1 HCVcc-Cre infection, luciferase reporter, 44 h. Potency, µM (titrated, usually from 41.8 µM), hits mostly inhibitors. 3.4% of 340,000 active. AID 651820; active means well fitted inhibition curve with a large enough effect; inconclusive means small, poorly fitted or top-dose-only effect, or another doubt; inactive means no such curve, though single readings can be large or run the other way
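Whole-lifecycle infectious HCVcc-Cre system; cells 1,000/well, compound then virus (~0.5 moi) added 4 h after plating, 44 h culture. Luciferase read 15 sec following 15 min substrate incubation, room temp.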
Marburg entry inh = Marburg virus entry inhibition. Marburg virus pseudotyped entry inhibition, cell reporter. 1.8% of 300,000 active. AID 540276. Potency, µM (doses to about 37.8 µM), usual class: inhibitors; calls by dose curve; tested in HEK293 cells
CHX counter = affects cycloheximide protein synthesis inhibition readout, counter-screen; cell reporter, cycloheximide protein synthesis inhibition counterscreen; max response, %; 12% of 300,000 active; AID 2314; in the data active means max response mostly above about 13%, no sharp cut-off; inactive means mostly below about 14%; further: read at 38.3 µM for the half of the compounds with a filed dose
Numbers stand for hits; - = inactive; ? = inconclusive; . = no result given; + = active, no number; [ ] = dose if it differs, or a comment.

SMILES | Shiga inhibitor | FMDV antiviral | Lassa entry inh | HCV inhibitor | Marburg entry inh | CHX counter
O=C(Cn1nnc(-c2cccs2)n1)N1CCOCC1 | - | - | ? | - | ? | -
CCN(CC)CCOC(=O)c1ccc(NC(=O)c2cn(-c3ccccc3)nc2-c2cccs2)cc1 | - | - | ? | 7.94µM | ? | -
O=C(CCl)NN=C(c1ccccc1)c1ccccc1 | - | 25µM | - | - | - | -
CN(C)c1ccc(/C=N/NC(=S)NCc2ccco2)cc1 | 23.4 | - | 2.06µM | - | ? | -
CCC(c1nnnn1Cc1ccc(F)cc1)N1CCN(C2CCCCC2)CC1 (configuration not stated) | - | ? | ? | - | 12.6µM | -
CCOC(=O)c1[nH]ncc1CN1CCCC(C(=O)c2ccc(C(C)(C)C)cc2)C1 (configuration not stated) | - | ? | . | - | . | -
CC(C)c1ccc(S(=O)(=O)NCCCN2CCOCC2)cc1 | . | - | . | . | . | .
O=C(CCCN1C(=O)/C(=C\c2cccc(Br)c2)SC1=S)Nc1ccc(C(=O)O)cc1 | . | - | . | . | . | .
COc1ccc(OC)c(COC(=O)c2cc([N+](=O)[O-])ccc2N2CCOCC2)c1 | . | - | . | 8.9µM | . | .
CCCCCCCCCCCCCCCCOC[C@@H](COP(=O)([O-])OCC[N+](C)(C)C)OC(C)=O | . | -[6.7 µM] | . | . | . | .
Cc1cc(NC(=O)Nc2cccc(Cl)c2)n(-c2ccccc2)n1 | - | - | - | ? | - | -
O=C(Nn1c(-c2ccc(Br)cc2)nc2ccccc2c1=O)c1ccc([N+](=O)[O-])cc1 | - | ? | - | - | - | -
O=C(Nc1ccccn1)Nc1ccccc1[N+](=O)[O-] | 47 | - | - | - | - | 40
CCOC(=O)c1c(NC(NC(C)=O)C(Cl)(Cl)Cl)sc2c1CCCC2 (configuration not stated) | - | ? | ? | 10µM | ? | -
CCN(CC)S(=O)(=O)c1cccc(C(=O)N/N=C/c2c(C)nn(-c3ccccc3)c2Cl)c1 | - | - | - | - | - | -
c1ccc2c(c1)nc(N1CCN(C3CCCCC3)CC1)c1nnnn12 | - | . | . | - | . | -
CNC(=O)c1cc(S(=O)(=O)Nc2ccc3c(c2)OCCO3)ccc1C | - | - | - | - | - | -
CCOc1cccc2cc(S(=O)(=O)c3ccccc3F)c(=O)oc12 | . | - | - | . | - | .
Nc1nc2ccccc2n1C(=O)c1ccco1 | 90 | - | ? | - | ? | 55
O=C(Nc1ccc(Cl)cc1)Nc1nnc(CSCc2ccccc2)s1 | - | - | - | - | - | -
COc1ccc(C(=O)N/N=C(\C)Cn2cnc([N+](=O)[O-])n2)cc1 | - | - | - | - | - | -
Cc1ccc(CNC(=O)c2cc3c(=O)n4ccccc4nc3n(Cc3ccco3)c2=N)cc1 | - | ? | - | ? | - | -
O=C(Nc1ccc2oc(-c3ccccc3F)nc2c1)c1ncn[nH]1 | 80 | - | . | - | - | 52
COC(=O)c1c(-c2ccccc2)csc1NC1=NS(=O)(=O)c2ccccc21 | + | - | ? | - | ? | 62.4
COc1ccc(C2CC(c3ccccc3)=NN2c2ccccc2)c(C(=O)O)c1OC (configuration not stated) | - | - | - | - | - | -
SMILES | Shiga inhibitor | FMDV antiviral | Lassa entry inh | HCV inhibitor | Marburg entry inh | CHX counter
Cn1ccnc1SCC(=O)c1ccc(Br)cc1 | 60 | . | - | - | - | 38
COc1ccccc1C(=O)Nc1cccnc1 | - | - | - | - | - | -
CCC(c1nnc(SCC(=O)Nc2c(F)cccc2F)n1Cc1ccccc1)N(C)C (configuration not stated) | - | - | . | - | . | -
COc1ccc(C(=O)Nc2nnc(S(=O)(=O)Cc3ccccc3)s2)cc1 | - | - | - | - | - | -
COc1ccccc1C(=O)Nc1ccc2c(c1)C(=O)NC2=O | 22 | - | . | - | . | 28
COc1ccc(/C=C2\CCCC3C2=NN(C(=O)CSc2ncn[nH]2)C3c2ccc(OC)cc2)cc1 (configuration not stated) | - | - | ? | 13µM | ? | -
CC(=O)CSc1ccc(-c2nc3ccccc3[nH]2)cn1 | . | - | ? | ? | 6.31µM | 15.7
COc1ccc(C(=O)O/N=C(\N)c2ccccc2)cc1OC | 91.2 | - | ? | - | ? | 43.7
COc1cccc(-n2c(SCc3ccccc3C)nc3c([nH]c4ccccc43)c2=O)c1 | . | - | - | . | . | .
COc1ccc2oc3ccc(OC)cc3c(=O)c2c1 | - | - | - | - | ? | 22
O=C1NN=C(c2ccccc2)CC1c1ccc(Cl)cc1Cl (configuration not stated) | - | - | ? | - | ? | -
Cc1ccc(O)c(-c2[nH]ncc2C(=O)c2ccc(Cl)cc2)c1 | - | - | - | - | ? | -

From PubChem
